# Screening results deposited in PubChem BioAssay by ICCB-Longwood Screening Facility, Harvard Medical School.
# Many of the other results were omitted from the sample, so hits are more common in it than they were.
# Vaccinia pol inh = vaccinia E9 polymerase processive synthesis inhibitors, primary screen, biochemical, absorbance | normalized absorbance, % (no concentration beside the values) | Vaccinia virus DNA polymerase (E9) processive complex | AID 493162, 2011 | 46,000 compounds, 0.94% hits | in vitro processive DNA synthesis, absorbance read-out; active compounds read low; in the data active = normalized absorbance mostly below about 85%, no sharp cut-off; inactive = mostly above about 86%
# Numbers stand for hits; n = inactive; ! = not active in a repeat.
SMILES,Vaccinia pol inh
Cc1ccc(C2=N/C(=C\c3cccs3)C(=O)O2)cc1,n
O=C(/C=C/c1ccco1)C1(O)CCCCC1,n
c1ccc(CSc2nnc3c4ccccc4n(Cc4ccccc4)c3n2)cc1,n
Cc1ccc2oc(=O)cc(CN3CCOCC3)c2c1,n
O=C1CCC(c2ccccc2)CC1,66.5
O=C(/C=C1\SC(=O)N(Cc2ccc(F)cc2)C1=O)Nc1nccs1,n
COc1ccc(C(=O)CSC2=NCCCCCC2)cc1,65
OC(c1ccccc1)(c1ccccc1)C1CCN(C(=S)Nc2ccccc2)CC1,n
O=C(CC1(O)C(=O)N(Cc2ccccc2)c2ccccc21)c1ccc(Br)s1 (stereo not drawn),n
CC(Oc1ccccc1)c1ccnn1C(=O)Nc1ccccc1 (stereo not drawn),n
CSCCC(C(=O)O)N1C(=O)CSC1=S (stereo not drawn),n
O=C(COc1ccc2ccccc2c1)NCc1ccc2c(c1)OCO2,n
O=C(O)Cn1c2ccc(Cl)cc2c2nc3ccccc3nc21,53
Cc1ccc(Nc2cc(C(=O)NCCC(C)C)c3ccccc3n2)cc1C,71
COc1ccccc1CNCC(O)Cn1c2ccccc2c2ccccc21 (stereo not drawn),n
CC(=Nc1c2c(nc3ccccc13)N(C)CC2)N(C)C,n
Oc1ccc(C=NCC2OCCc3ccccc32)cc1 (stereo not drawn),n
O=S(=O)(NC1CCCCC1)c1ccccc1,n
Cc1cc(N(C)Cc2ccccc2)ncn1,n
O=C(COc1ccccn1)N1CCN(c2ccccc2)CC1,n
CC(C(=O)NCc1ccncc1)n1c(C(F)(F)F)nc2ccccc21 (stereo not drawn),n
O=C1O[C@@H]2C[C@H]3C[C@@H]2[C@@H]1[C@H]3C(=O)N1CCCCC1,n
CN=C(Nc1cc(C)nn1-c1ccccc1)c1cccs1,n
COc1ccc2nc(C)cc(Nc3ccccc3)c2c1,80.8
CCOC(=O)N1CCN(C(=O)CN2C(=O)/C(=C\c3ccc(C)cc3)Sc3ccccc32)CC1,n
SMILES,Vaccinia pol inh
CC1(C)NC(=O)N(CC(O)Cn2c3ccccc3c3ccccc32)C1=O (stereo not drawn),n
CC(C)C(C(=O)O)N1C(=O)C2C3C=CC(C3)C2C1=O (stereo not drawn),n
Cc1cc(S(=O)(=O)NCc2c(N(C)C)cccc2N(C)C)c(Cl)cc1Cl,n
O=Cc1c(O)n(-c2ccc(Cl)cc2)c(=O)[nH]c1=O,n
Cc1ccc(NC(=O)Cc2c[nH]c3ccccc23)cc1,n
CCN1C(=O)/C(=C/c2ccc(NC(C)=O)cc2)SC1=S,n
COc1ccc(C2=NS(=O)(=O)N(C)C(C(=O)N3CCC(C)CC3)=C2)cc1OC,n
O=C(NCc1noc2ccccc12)Nc1nccs1,n
Cc1cc(C)n(-c2ncccc2C(F)(F)F)n1,n
O=C(O)CN1CCC(c2ccccc2)CC1,n
O=C(OCC(=O)N1CCc2ccccc21)c1ccccc1O,n
Cc1ccc2c(Sc3ccc(Cl)cc3)c(C(=O)O)[nH]c2c1,56.7
CCCCN1CCN(c2nc(-c3ccccc3)c3cc(C)ccc3n2)CC1,n
CN(C)C=NC(=S)c1ccc(-c2cccs2)s1,77.8
Cn1c(=Nc2ccccc2C(=O)O)sc2ccccc21,n
BrCCOc1cccc(Br)c1,n
CN(C)CCc1cc2c(c3c1ccc1ccccc13)OCO2,11.1
Cc1cccc(C)c1NC(=O)C1c2cccc[n+]2CC(=O)N1C (stereo not drawn),n
O=C1NC(=S)S/C1=C/c1ccc(-c2cccc(C(F)(F)F)c2)o1,79.5
COc1ccc(SCC(=O)NCc2ccc3c(c2)OCO3)cc1,n
CC(C)CNC1=NCCCS1,n
CCOC(=O)Cn1c2ccc(Cl)cc2c2nc3ccccc3nc21,n
CCOC(=O)c1cnc2c(ccc3ccccc32)c1NCC(C)C,n
COc1ccc2nc(-c3ccccc3)cc(C(=O)O)c2c1,n
Cc1cc(C)n(CNc2c(C)n(C)n(-c3ccccc3)c2=O)n1,n
SMILES,Vaccinia pol inh
OC(COCc1ccccc1)Cn1c2ccccc2c2ccccc21 (stereo not drawn),n
COc1ccc(C(=O)CSc2ncccn2)cc1,n
COc1ccc2nc(Nc3ccccc3)sc2c1,n
CCOC(=O)c1c(-c2ccccc2)n(Cc2ccccc2)c2ccc(O)c(CN(C)C)c12,n
O=c1cc(-c2cccs2)oc2ccc(Br)cc12,n
NC(=O)C1C(=O)NC(c2ccccc2)=CC1c1ccc(Cl)cc1 (stereo not drawn),n
Cc1nc(SCC(=O)NCc2ccc(Cl)cc2)c(C#N)c(C)c1Cl,n
O=C(NCc1ccc(F)cc1)C1CC(=O)N(c2ccc(F)cc2)C1 (stereo not drawn),n
O=C(c1[nH]c2ccccc2c1Sc1ccc(Cl)cc1)N1CCCC1,n
CC(C)c1ccc(C(C)(C)CO)cc1,n
O=C(O)CSc1ncnc2scc(-c3ccc(Br)cc3)c12,67.6
COc1ccc2cc1Oc1ccc(cc1)C[C@H]1c3cc(c(OC)cc3CCN1C)Oc1c(OC)c(OC)cc3c1[C@H](C2)N(C)CC3,84
CCn1cc(CCCC(=O)O)c2ccccc21,n
CCSc1nc2ccccc2n1CC(=O)O,n
Clc1cccc(-n2cc(-c3ccccc3)c3c(NCC4CCCO4)ncnc32)c1 (stereo not drawn),n
COc1cc2c(cc1OC)CN(C(=O)c1ccco1)CC2,n
O=C(O)Cn1cc(C(=O)C2CC2)c2ccccc21,n
CCOc1ccc(NC(=O)CC2CC3CCC2C3)cc1 (stereo not drawn),n
CCOC(=O)C1=C(C)NC2=C(C(=O)CC(C)(C)C2)C1c1ccc2c(c1)OCCO2 (stereo not drawn),n
COc1ccc(C2=NS(=O)(=O)N(C)C(C(=O)N3CCC(C(N)=O)CC3)=C2)cc1,70
CC(C)(C)S(=O)(=O)c1ccccc1/C=N/O,n
O=C(NCCN1CCCC1)C1=Cc2sc3c(c2CS1)CCCC3,73.6
CC[C@@]1(O)C[C@H](O[C@H]2C[C@H](N(C)C)[C@H](O)[C@H](C)O2)c2c(cc3c(c2O)C(=O)c2c(O)cccc2C3=O)[C@H]1C(=O)OC,8.9
O=C(/C=C/c1ccco1)Nc1cccc(NC(=O)/C=C/c2ccco2)n1,85
Cc1ccc2oc(-c3ccccc3)cc(=NCCN3CCOCC3)c2c1,72.1
SMILES,Vaccinia pol inh
O=C1COc2ccc(-n3cccc3)cc2N1,n
Nc1c2c(nc3ccccc13)N(C1CCCCC1)CC2,87.4
O=C(Nc1noc2ccccc12)c1ccccc1,n
C[n+]1cc2c3c(ccc2c2ccc4cc5c(cc4c21)OCO5)OCO3,n
O=C(COC(=O)C1CC(=O)N(CCc2ccc(Cl)cc2)C1)c1ccc(Cl)cc1 (stereo not drawn),n
CSCCC(C(=O)O)n1c(O)c(/C=C2\C=Nc3ccccc32)sc1=S (stereo not drawn),78.0
Cc1ccc(-c2nn(CC(=O)N(C)C)c(=O)c3ccccc23)cc1,n
COC(=O)C(C(=O)OC)C(Nc1ccccc1)c1ccccc1 (stereo not drawn),20.0
COc1cc2nc(N3CCN(C(=O)c4ccco4)CC3)nc(N)c2cc1OC,85.0!
CCOc1ccc(NC(=O)CN2C(=O)S/C(=C/c3ccc(Cl)cc3)C2=O)cc1,n
O=C(c1cc2c(s1)CCC2)N(CCO)Cc1ccccc1,n
CCOC(=O)C1=C(N)c2ccccc2CC12CCCCC2,n
CSc1nnc(NC(=O)/C=C\c2ccc3c(c2)OCO3)s1,n
CCc1cccc(C)c1Nc1c(-c2ccsc2)nc2cnccn12,n
COc1ccc(C(=O)[C@@H]2[C@@H](c3ccccc3F)C(C#N)(C#N)[C@H]3C=Cc4ccccc4N23)cc1,n
